A number with no mark means an inactive call. Results filed as inconclusive are left out. The source made the active and inactive calls. Unless noted, calls come from the whole dose curve; as a rule, active = well fitted curve in the direction sought with a large enough effect in the repeat runs; inconclusive = weak or mixed curves; inactive = no such curve, though single readings can be large; an effect the other way counts as inactive or inconclusive.

Here are results for 15 compounds from PubChem BioAssay (Tox21).

Test [1] can be described thus: qHTS assay to test for compound auto fluorescence at 535 nm (green) in HEK293 cells (AID 720680). A general note: In qHTS, concentration-response curves come from the screen itself.
Test [2] in a line: qHTS assay to test for compound auto fluorescence at 460 nm (blue) in HEK293 cell free culture (AID 720681). The gist of the method: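 Test compounds were pinned into cell-free culture medium (DMEM with 10% FBS) and fluorescence was read directly at Ex/Em 405/460 nm. Signals were expressed as fluorescence equivalents of triamterene, with DMSO vehicle as control.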
A short description of test [3]: qHTS assay to test for compound auto fluorescence at 535 nm (green) in HEK293 cell free culture (AID 720682). The gist of the method: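 Intrinsic compound fluorescence is measured in culture medium containing 10% FBS, with excitation at 485 nm and detection at 535 nm, referenced to fluorescein.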
Test [4] can be described thus: qHTS assay to test for compound auto fluorescence at 590 nm (red) in HEK293 cell free culture (AID 720683). The method, boiled down: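 Tox21 10K library compounds were pinned into cell-free DMEM with 10% FBS and fluorescence was read at excitation 540 nm. Activity is expressed as Rose Bengal sodium equivalency.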
Test [5] can be described thus: qHTS assay to test for compound auto fluorescence at 590 nm (red) in HepG2 cell free culture (AID 720684). The method, boiled down: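 Measured in medium alone (MEM containing 10% FBS) following pintool addition of compound; emission at 590 nm with 540 nm excitation, referenced to Rose Bengal sodium.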
The nature of test [6]: qHTS assay to test for compound auto fluorescence at 460 nm (blue) in HepG2 cell free culture (AID 720685). The gist of the method: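 Compound (23 nL) or DMSO pinned into cell-free MEM with 10% FBS; blue fluorescence read at 405/460 nm excitation/emission, expressed as auto-fluorescence equivalency to triamterene.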
Test [7] can be described thus: qHTS assay to test for compound auto fluorescence at 535 nm (green) in HepG2 cell free culture (AID 720686).
Test [8] is described as follows: qHTS assay to test for compound auto fluorescence at 460 nm (blue) in HepG2 cells (AID 720687). The method, boiled down:
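Cells (2,000/well in MEM with 10% FBS) attached overnight at 37 C, then were exposed to compound or DMSO for 1 hr at 37 C, 5% CO2. Fluorescence read at Ex/Em 405/460 nm, expressed as triamterene-equivalent signal.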

A short description of test [9]: qHTS assay to identify small molecule antagonists of the glucocorticoid receptor (GR) signaling pathway - cell viability counter screen (AID 720693). Note: nearly all actives have a fitted effect of over 55% in size.
A short description of test [10]: qHTS assay for identifying genotoxic compounds that show differential cytotoxicity against isogenic chicken DT40 cell lines with known DNA damage response pathways - wild type cell line (AID 743012). Note: nearly all actives have a fitted effect of over 60% in size. Note: potency is the fitted concentration of half-maximal effect. The method, boiled down:
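Wild type DT40, 300 cells/well, ~0.5 h settle at 37 C/5% CO2; compounds in DMSO added by pintool; 40 h at 37 C/5% CO2; CellTiter-Glo, 30 min RT; luminescence.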

A short description of test [11]: qHTS assay for identifying genotoxic compounds that show differential cytotoxicity against isogenic chicken DT40 cell lines with known DNA damage response pathways - Rev3 mutant cell line (AID 743014). Note: nearly all actives have a fitted effect of over 55% in size. Note: potency is the fitted concentration of half-maximal effect.
Test [12] in a line: qHTS assay for identifying genotoxic compounds that show differential cytotoxicity against isogenic chicken DT40 cell lines with known DNA damage response pathways - Rad54/Ku70 mutant cell line (AID 743015). Note: nearly all actives have a fitted effect of over 60% in size. Note: potency is the fitted concentration of half-maximal effect.
Test [13] in a line: qHTS assay to identify small molecule antagonists of the androgen receptor (AR) signaling pathway - cell viability counter screen (AID 743033; note: nearly all actives have a fitted effect of over 45% in size).
The nature of test [14]: qHTS assay to identify small molecule antagonists of the androgen receptor (AR) signaling pathway using the MDA cell line - cell viability counter screen (AID 743041; note: nearly all actives have a fitted effect of over 45% in size). The gist of the method:
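Viability counter screen run alongside the AR antagonist reporter: cells seeded 5 h before compound, R1881 added, 16 h incubation at 37C without CO2, fluorescent CellTiter-Fluor signal quantified.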

For test [15], the target named is Glucocorticoid receptor (Homo sapiens) (UniProt P04150). In words: qHTS assay to identify small molecule agonists of the glucocorticoid receptor (GR) signaling pathway (AID 720691; active = well fitted activation curve with a large enough effect in the signal ratio in the repeat runs, not every such curve was filed as active; the % refers to the signal ratio). The gist of the method:
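Fluorescence intensity from LiveBLAzer B/G FRET substrate (2 h, room temperature) reports beta-lactamase expression driven by the glucocorticoid response element in GR-bla HeLa cells after 18 h compound exposure at 37 C.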

Test [16] deals with Androgen receptor (Homo sapiens) (UniProt P10275). Kind of test: qHTS assay to identify small molecule antagonists of the androgen receptor (AR) signaling pathway (AID 743035; active = well fitted inhibition curve with a large enough effect in the signal ratio in the repeat runs, not every such curve was filed as active; the % refers to the signal ratio). The method, boiled down:
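Fluorescence from a beta-lactamase FRET substrate (LiveBLAzer B/G, 2 h, room temperature) measured inhibition of R1881-stimulated signaling in GeneBLAzer AR-UAS-bla HEK293 cells exposed to compound for 16 h at 37C.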

Test [17] shares this target. In words: qHTS assay to identify small molecule agonists of the androgen receptor (AR) signaling pathway using the MDA cell line (AID 743040; note: nearly all actives have a fitted effect of over 20% in size). The method, boiled down: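 Luminescence from ONE-Glo, read after 30 min at room temperature, reflects MMTV-driven luciferase in MDA-kb2 cells (AR- and GR-responsive). Treatment lasted 16 h at 37C, 0% CO2.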
The target is the same in test [18]. In words: qHTS assay to identify small molecule antagonists of the androgen receptor (AR) signaling pathway using the MDA cell line (AID 743042; note: nearly all actives have a fitted effect of over 55% in size). The method, boiled down:
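MDA-kb2 cells (human breast carcinoma, stably carrying an MMTV-luciferase reporter responsive to AR and GR) were plated at 3,000 cells/well and preincubated 5 hr at 37C, then given compound plus R1881 agonist for 16 h. ONE-Glo luminescence was read.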

Test [19] shares this target. Kind of test: qHTS assay to identify small molecule agonists of the androgen receptor (AR) signaling pathway (AID 743036; active = well fitted activation curve with a large enough effect in the signal ratio in the repeat runs, with a control signal flat, not every such curve was filed as active; the % refers to the signal ratio). The method, boiled down:
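Agonist activity was scored by beta-lactamase reporter fluorescence in stably transfected HEK293 cells exposed to compounds for 16 h at 37C and 5% CO2. Substrate loading took 2 h at room temperature.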

Test [20] concerns the target Glucocorticoid receptor (Homo sapiens) (UniProt P04150). In words: qHTS assay to identify small molecule antagonists of the glucocorticoid receptor (GR) signaling pathway (AID 720692; active = well fitted inhibition curve with a large enough effect in the signal ratio in the repeat runs, not every such curve was filed as active; the % refers to the signal ratio). The method, boiled down: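 HeLa GR-bla cells; cmpd + dex 5 nM final, 18 h 37 C; LiveBLAzer B/G FRET substrate 2 h RT; fluorescence intensity read. Antagonist mode, qHTS.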
% is set by controls: 0 for no effect and ±100 for the full control effect.

Sequence of Androgen receptor (Homo sapiens) (P10275 whole entry, looked up): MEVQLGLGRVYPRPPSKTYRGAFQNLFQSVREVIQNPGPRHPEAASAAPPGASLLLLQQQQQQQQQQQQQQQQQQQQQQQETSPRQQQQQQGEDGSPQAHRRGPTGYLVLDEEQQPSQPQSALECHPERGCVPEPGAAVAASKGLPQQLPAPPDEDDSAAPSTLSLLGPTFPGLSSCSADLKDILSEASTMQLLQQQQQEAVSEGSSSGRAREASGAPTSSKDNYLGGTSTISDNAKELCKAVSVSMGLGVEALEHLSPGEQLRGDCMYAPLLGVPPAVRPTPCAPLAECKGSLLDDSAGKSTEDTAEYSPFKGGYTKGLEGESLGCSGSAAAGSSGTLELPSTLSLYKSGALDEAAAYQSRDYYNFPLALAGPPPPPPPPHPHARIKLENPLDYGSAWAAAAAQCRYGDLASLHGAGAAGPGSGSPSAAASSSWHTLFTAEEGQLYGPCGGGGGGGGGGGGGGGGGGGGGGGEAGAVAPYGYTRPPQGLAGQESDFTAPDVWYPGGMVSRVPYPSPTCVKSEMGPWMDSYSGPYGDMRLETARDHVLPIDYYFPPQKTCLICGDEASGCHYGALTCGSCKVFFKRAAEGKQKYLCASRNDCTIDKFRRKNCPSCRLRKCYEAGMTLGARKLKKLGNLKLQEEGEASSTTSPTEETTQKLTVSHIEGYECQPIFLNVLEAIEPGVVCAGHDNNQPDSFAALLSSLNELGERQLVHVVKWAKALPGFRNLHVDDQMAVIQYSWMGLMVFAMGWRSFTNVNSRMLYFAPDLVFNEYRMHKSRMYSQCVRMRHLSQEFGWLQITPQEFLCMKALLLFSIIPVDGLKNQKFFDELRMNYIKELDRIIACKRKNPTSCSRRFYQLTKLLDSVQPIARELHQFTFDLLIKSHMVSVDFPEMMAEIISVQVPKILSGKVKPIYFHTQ
Sequence of Glucocorticoid receptor (Homo sapiens) (P04150 whole entry, looked up): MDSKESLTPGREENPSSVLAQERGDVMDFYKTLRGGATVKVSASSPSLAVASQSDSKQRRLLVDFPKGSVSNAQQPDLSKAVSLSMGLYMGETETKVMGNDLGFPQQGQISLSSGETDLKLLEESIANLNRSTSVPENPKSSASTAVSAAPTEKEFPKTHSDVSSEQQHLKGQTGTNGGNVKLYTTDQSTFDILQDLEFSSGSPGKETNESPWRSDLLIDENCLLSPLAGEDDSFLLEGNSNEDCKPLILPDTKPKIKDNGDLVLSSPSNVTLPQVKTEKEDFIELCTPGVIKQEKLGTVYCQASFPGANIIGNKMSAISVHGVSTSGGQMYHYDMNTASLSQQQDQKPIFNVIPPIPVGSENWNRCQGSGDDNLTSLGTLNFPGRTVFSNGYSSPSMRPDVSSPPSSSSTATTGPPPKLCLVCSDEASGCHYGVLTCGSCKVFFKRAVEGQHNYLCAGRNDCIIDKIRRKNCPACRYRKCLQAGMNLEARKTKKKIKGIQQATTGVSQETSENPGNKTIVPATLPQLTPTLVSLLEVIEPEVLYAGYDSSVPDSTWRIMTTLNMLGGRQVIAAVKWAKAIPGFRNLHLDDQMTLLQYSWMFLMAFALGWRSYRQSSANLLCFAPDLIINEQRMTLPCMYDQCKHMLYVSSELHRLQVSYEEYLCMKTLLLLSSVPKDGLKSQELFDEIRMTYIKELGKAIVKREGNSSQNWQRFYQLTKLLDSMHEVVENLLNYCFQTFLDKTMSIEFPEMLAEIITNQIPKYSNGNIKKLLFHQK

Turning to `CN1CCC[C@@H]1c1cccnc1`, the compound was classed as inactive in test [1], in [3], in test [4], in test [5] and in test [7]. Moreover, the Potency result in [2], in [6], in test [8], in test [9], in [10] and in [11] was “inactive” in each case. The Potency result in [12], in test [13] and in test [14] was “inactive” throughout.
Turning to `Cc1nc2ccccc2n1Cc1ccc(Cl)cc1`, the compound was called inactive in [1], in test [3], in test [4], in test [5] and in [7]. Moreover, the Potency entry in [2], in test [6], in [8] and in test [15] was “inactive” throughout. Besides, the Potency in [10] is 2.11 µM (active); in test [11] it was 5.31 µM (active); in [12], 4.22 µM (active).
Take `C#CCOC(=O)[C@@H](C)Oc1ccc(Oc2ncc(Cl)cc2F)cc1`: the result in test [1], in [3], in [4], in test [5] and in test [7] was inactive. In addition, the Potency result in test [2], in [6], in test [8], in test [15], in test [11] and in test [13] was “inactive” each time. The Potency result in test [14] was “inactive”.
For the compound `CCc1nn(C2CCCCC2)c2cc(C3(C#N)CCC(C(=O)O)CC3)ccc12` (configuration not stated), the compound was classed as inactive in [1], in test [3], in [4], in test [5] and in test [7]. For the same compound, the Potency result in [2], in test [6], in [8], in test [15] and in test [14] was “inactive” each time.
For the compound `c1ccc(CNCc2ccccc2)cc1`, the compound was called inactive in [1], in test [3], in [4], in test [5] and in test [7]. The Potency result in test [2], in test [6], in [8], in test [15], in test [9] and in [13] was “inactive” throughout. Moreover, in test [14], the Potency result is “inactive”. The Potency in test [10] is 54.5 µM (active); in test [11], 30.6 µM (active).
For the compound `C[C@H](CCC(=O)O)[C@H]1CC[C@H]2[C@@H]3[C@H](O)C[C@@H]4C[C@H](O)CC[C@]4(C)[C@H]3CC[C@]12C`, the compound was called inactive in test [1], in test [3], in test [4], in test [5] and in test [7]. Further, the Potency entry in test [2], in test [6], in test [8], in [9], in test [10] and in test [11] was “inactive” in each case. In addition, the Potency entry in [12], in [13] and in test [14] was “inactive” in each case.
In the case of `CC(C(=O)O)c1ccc(C(=O)c2ccccc2)s1` (configuration not stated), the fluorescence, % of fluorescein in [1] is 0.0614% [at 18.6 µM]. The fluorescence, % of fluorescent control was -0.0527% [at 18.6 µM] in test [2], -0.0875% [at 18.6 µM] in test [4], -0.006% [at 18.6 µM] in [6] and 0.0098% [at 18.6 µM] in test [8]. The activity change in test [3] is -0.0099% [at 18.6 µM]. Further, the fluorescence, % of Rose Bengal in test [5] was 0.261% [at 18.6 µM]. Further, the fluorescence, % of fluorescein control in test [7] is 0.146% [at 18.6 µM]. Moreover, the Potency result in test [9], in [10], in test [11], in [12], in test [16] and in test [17] was “inactive” throughout. Also, the Potency entry in [14] and in test [18] was “inactive” throughout.
In the case of `Oc1ccc2c(c1)OCO2`, the outcome in test [1], in test [3], in [4], in test [5] and in test [7] was inactive. Further, the Potency entry in test [2], in [6], in [8], in [15], in test [9] and in test [13] was “inactive” each time. Further, the Potency result in test [14] is “inactive”. Besides, the Potency in test [10] and in test [11] was 54 µM (active) throughout.
As for `O=C(O)C(c1ccc(Cl)cc1)c1ccc(Cl)cc1`, the compound was called inactive in test [1], in [3], in test [4], in [5] and in test [7]. In addition, the Potency result in test [2], in test [6], in test [8], in test [9], in [10] and in test [11] was “inactive” each time. Also, the Potency result in test [12] and in test [14] was “inactive” in each case.
As for `C=C(C)C(=O)OC(C)C`, the result in [1], in [3], in [4], in test [5], in test [7] and in test [19] was inactive. The Potency entry in test [2], in test [6], in [8], in [9], in [10] and in test [11] was “inactive” throughout. For the same compound, the Potency result in test [12], in test [16], in [17], in [14] and in test [18] was “inactive” each time.
`O=S1(=O)N=C(O)c2ccccc21`: the result in test [1], in [3], in [4], in test [5] and in test [7] was inactive. Besides, the Potency result in test [2], in [6], in [8], in test [10], in test [11] and in [12] was “inactive” throughout. In test [14], the Potency result was “inactive”.
`CCCCC(CC)(CO)CO`: the compound was called inactive in test [1], in test [3], in test [4], in test [5] and in test [7]. The Potency entry in test [2], in [6], in [8], in [9], in test [10] and in test [12] was “inactive” throughout. Moreover, the Potency entry in test [13] and in [14] was “inactive” in each case.
For `COc1ccc2[nH]c(S(=O)Cc3ncc(C)c(OC)c3C)nc2n1` (configuration not stated), the result in test [1], in test [4], in test [5] and in test [7] was inactive. Besides, the Potency result in test [2], in test [6], in [8], in test [15], in test [20] and in [9] was “inactive” in each case. In addition, the Potency entry in test [13] and in test [14] was “inactive” throughout. Further, the Potency in test [10] and in [12] was 29.8 µM (active) each time.
On to `CCCCOCCOCCOCCOCCO`, for which the compound was called inactive in test [1], in [3], in [4], in test [5] and in test [7]. The Potency result in test [2], in [8], in [9], in [10], in [13] and in test [14] was “inactive” throughout.
For the compound `CC[C@H](C)[C@@H](C(=O)O)n1sc2ccccc2c1=O`, the call in test [1], in test [4], in [5] and in [7] was inactive. The Potency result in test [2], in test [6], in test [8], in test [15], in test [20] and in test [10] was “inactive” throughout. In addition, in test [14], the Potency entry is “inactive”.
